Measurements as given in PubChem BioAssay AID2599 (Sanford-Burnham Center for Chemical Genomics, 2010).
Hit rate of the full screen: of about 330,000 compounds, about 5,800 (1.8%) were called active. The sample as a whole holds a higher share of actives than the screen did. A number with no mark means an inactive call.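 How the source made its calls: active means inhibition above about 50% at the single tested dose (limit read from the data); inactive means the rest.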

target: Sentrin-specific protease 6 (Homo sapiens) (UniProt Q9GZR1); experiment: inhibition of human SENP6 catalytic domain – biochemical, luminescence, uHTS, primary screen (AID 2599); conditions: Recombinant SENP6 catalytic domain, aminoluciferin luminescence; at 10 µM; active compounds read high;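 further: plate controls were DMSO wells with enzyme for no effect and DMSO wells lacking enzyme for full effect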
Sequence (Q9GZR1 628-1112 limits assumed): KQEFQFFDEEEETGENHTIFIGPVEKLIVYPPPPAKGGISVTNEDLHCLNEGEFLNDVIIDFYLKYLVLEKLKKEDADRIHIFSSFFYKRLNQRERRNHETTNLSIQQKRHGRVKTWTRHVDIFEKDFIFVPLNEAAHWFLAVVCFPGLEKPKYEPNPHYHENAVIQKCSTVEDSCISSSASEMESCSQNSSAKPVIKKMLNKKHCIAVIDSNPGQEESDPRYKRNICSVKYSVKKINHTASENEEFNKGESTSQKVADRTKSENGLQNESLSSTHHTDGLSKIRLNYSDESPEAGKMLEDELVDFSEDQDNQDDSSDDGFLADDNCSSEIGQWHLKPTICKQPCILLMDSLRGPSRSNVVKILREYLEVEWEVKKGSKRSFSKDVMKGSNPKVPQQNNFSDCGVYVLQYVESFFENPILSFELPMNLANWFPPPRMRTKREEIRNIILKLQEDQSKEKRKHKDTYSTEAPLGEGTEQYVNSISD

| SMILES | inhibition |
| --- | --- |
| COC(=O)c1ccccc1NC(=O)C1CCN(S(=O)(=O)c2cc(OC)ccc2OC)CC1 | -0.874% |
| Cc1cccc(N=Nc2c(C)[nH]n(-c3ccccc3)c2=O)c1 | -17.2% |
| O=C(COC(=O)c1ccccn1)NNC(=O)c1ccc(Br)cc1 | 6.84% |
| N#CCCN(C(=O)COC(=O)c1ccc2c(c1)OCCO2)c1ccccc1 | 6.71% |
| COc1ccccc1OCc1nc2ccccc2s1 | 94.1% (active) |
| CC(OC(=O)CCc1nc(=O)c2ccccc2n1C)C(=O)NCc1ccc2c(c1)OCO2 (centres undefined) | -15.7% |
| O=c1c(-c2ccccc2)coc2cc(O)ccc12 | 60.4% (active) |
| Cc1c(C(C)CCCO)oc(=O)c2c1Oc1c(C)c(C(C)C[C@@H](C)O)oc(=O)c1C2 (some centres undefined) | 13.7% |
| Cc1cccc(C2=N/C(=C/c3cccs3)C(=O)O2)c1 | 9.27% |
| C/C(=N\Nc1ncc(Cl)cc1Cl)c1cccs1 | 6.67% |
| O=C(O)CC/C(=C\c1cc2c(cc1Br)OCO2)c1nc2ccccc2s1 | -4.31% |
| CN(C)C(CNC(=O)CCCOc1ccccc1)c1ccco1 (centres undefined) | -5.38% |
| O=C(Nc1nnc(SCc2ccccc2)s1)c1ccco1 | 63% (active) |
| CCCCOc1ccc(-c2ncc(C(=O)OCC)c(N)n2)cc1 | -8.7% |
| CC[N+](C)(CC)CCC[n+]1c(-c2ccccc2)c2cc(N)ccc2c2ccc(N)cc21 | 89.2% (active) |
| CCC(=O)Nc1ccc(C(=O)Nc2cccc(OC)c2)cc1 | 51.2% (active) |
| COC(=O)c1c(NC(=O)COc2ccc(Cl)cc2Cl)sc2c1CC(C)(C)NC2(C)C | -10.5% |
| COc1ccc(CCNC(=O)CSCc2ccc(Br)cc2)cc1OC | 1.68% |
| C/C(=N\NC(=O)CNC(=O)C(c1ccccc1)c1ccccc1)c1ccc(C)cc1 | 7.95% |
| Nc1ccc(S(=O)(=O)Nc2nccc(/C=C/c3ccc(Br)s3)n2)cc1 | 4.55% |
| Cc1cc(NC(=O)c2ccc(F)cc2)ccc1NC(=O)c1ccco1 | 43.7% |
| COC(=O)c1sccc1NC(=O)CC1C(=O)NCCN1C(=O)Nc1ccc(F)cc1F (centres undefined) | -25.4% |
| COc1ccccc1C(=O)Nn1cnnc1 | -21.9% |
| CNC(C)C#Cc1ccc2sc3cc(OC)c(OC)cc3c(=O)c2c1 (centres undefined) | 78.2% (active) |
| O=C(CCC(=O)n1ncc2ccccc21)NCc1ccccc1Cl | 15.9% |

| SMILES | inhibition |
| --- | --- |
| CSc1ccc(/C=N/NC(=O)c2cccc(Cl)c2)cc1 | 94.4% (active) |
| COc1ccc(C(=O)NC(=S)Nc2ccc(Cl)cn2)cc1OC | -0.015% |
| CN(C)C(=O)c1ccc(NC(=O)COC(=O)c2cc3c(s2)CCCCC3)cc1 | -9.42% |
| Cc1occc1C(=O)Nc1cccc(Cn2cccn2)c1 | -1.37% |
| COc1ccccc1N=C(C)C1=C(O)COC1=O | -35% |
| Cc1cc(C)cc(NC(=O)N(C)Cc2ccccc2)c1 | -7.22% |
| COC(=O)c1scc(S(=O)(=O)C(C)(C)C)c1-n1cccc1 | -3.91% |
| COc1ccccc1-c1nnc(-c2ccc(F)cc2)o1 | 40.7% |
| CN(Cc1ccccc1)C(=O)C1CCCN(c2ncnc3c2nc2n3CCCCC2)C1 (centres undefined) | -17.3% |
| CC(OC(=O)Cc1ccc(F)cc1)C(=O)N1CCc2ccccc21 (centres undefined) | 8.22% |
| CCOC(=O)[C@H]1CCC[C@@H](NS(=O)(=O)c2ccc(NC(C)=O)cc2)C1 | 4.75% |
| CN1C(=O)c2cccc3c(N)ccc(c23)C1=O | -16.2% |
| O=C(CCCN1C(=O)c2ccccc2C1=O)Oc1ccc(Cl)cc1 | 1.14% |
| COc1ccc(C2=NOC3(CC(=O)N(c4ccc(Cl)cc4)C3=O)C2)c(OC)c1 (centres undefined) | -7.66% |
| COc1ccc2nc(NC(=O)NC3CCCCC3)sc2c1 | 0.352% |
| Cc1nn2c(NCCN(C)C)c3c(nc2c1-c1ccccc1)CCC3 | -33.9% |
| COc1cc(C#Cc2ccc3cc(CCCO)oc(=O)c3c2)cc(OC)c1 | 74% (active) |
| Cc1ccc(S(=O)(=O)N2CCOCC2)cc1C(=O)OC1CCCCC1=O (centres undefined) | 7.83% |
| CN(C)c1cc(-c2ccc(F)cc2)oc(=O)c1Cl | -8.53% |
| O=C(O)c1ccc(N/N=C/c2ccc3ncccc3c2)cc1 | 101% (active) |
| O=C(c1ccc(NS(=O)(=O)c2ccc3[nH]c(=O)[nH]c3c2)cc1)N1CCCCC1 | -7.59% |
| CCOc1ncccc1C(=O)N(C)CC(=O)Nc1ccc(F)cc1 | -13.5% |
| CC(=O)N1C(C)c2ccccc2C(C)(C)CC12CCCCC2 (centres undefined) | 5.42% |
| O=C(/C=C/c1ccc2c(c1)OCO2)NCc1cn2cc(Cl)ccc2n1 | -4.65% |
| Cc1ccc(S(=O)(=O)N2CCN(C(=O)CN3C(=O)NC(C)(c4ccc(Cl)cc4)C3=O)CC2)c(C)c1 (centres undefined) | -2.29% |

| SMILES | inhibition |
| --- | --- |
| CCc1ccc(NC(=O)CN2C(=O)CSC2=O)cc1 | 3.31% |
| COc1cccc(C(=O)NNC(=O)c2cccc(F)c2)c1 | 0.598% |
| Cc1cccc(NC(=O)C2CCCN(C(=O)NCc3ccccc3)C2)c1C (centres undefined) | 8.32% |
| Oc1ccccc1-c1cc(-c2ccc(Cl)cc2)n[nH]1 | 89.2% (active) |
| Cc1c(Cl)c([N+](=O)[O-])nn1CC(=O)NCC1CCCO1 (centres undefined) | -2.16% |
| COc1cccc(NC(=O)Cn2cnc3sc(C)c(S(=O)(=O)N4CCN(C)CC4)c3c2=O)c1 | 10.7% |
| O=C(N/N=C/c1ccsc1)c1cc(O)cc(O)c1 | 3.66% |
| CCOC(=O)c1sc(NC(=O)C2CSC3(C)CCC(=O)N23)nc1C (centres undefined) | -17.8% |
| COc1ccc(/C=C2/SC(=O)N(CCCCCC(=O)Nc3ccccc3C(=O)O)C2=S)cc1 | 63.7% (active) |
| C=CCOc1ccc(C2/C(=C(\O)c3c(C)[nH]c(C(=O)OC)c3C)C(=O)C(=O)N2CCN(C)C)cc1 (centres undefined) | 9.74% |
| CCN(CC)c1ccc(/C=N/NC(=O)CNC(=O)c2cccs2)cc1 | -14.6% |
| O=C(/C=N/O)Nc1ccccc1 | -8.91% |
| CCOc1ccc(NC(=O)COc2ccc(S(=O)(=O)N3CCCC3)cc2)cc1 | -19.8% |
| CN(C(=O)CSc1nncc2ccccc12)C1CCCCC1 | -34.7% |
| c1ccc(C2CCC(N3CCC(N4CCCCC4)CC3)CC2)cc1 (centres undefined) | -12.6% |
| Fc1ccc(COc2cccc(-c3n[nH]c(=S)o3)c2)cc1 | -20.2% |
| O=C(Nc1ccc(F)cc1)c1cc2c(s1)CCCC2 | 89% (active) |
| Cc1cc(NC(=O)Nc2ccccc2[N+](=O)[O-])no1 | 54% (active) |
| COc1ccc(C(=O)C2CCCN(C(=O)c3cc(C)on3)C2)cc1F (centres undefined) | 4.97% |
| CC(=O)n1c(C=Nc2ccccc2)c(O)c2ccccc21 | -2.55% |
| Cc1ccnc(N2C(=O)c3ccc([N+](=O)[O-])cc3C2=O)c1 | -9.97% |
| O=C(O)/C=C/C(=O)NNc1ccc([N+](=O)[O-])cc1 | 82.9% (active) |
| Cc1ccsc1C(=O)OCC(=O)c1cc(C)n(CC2CCCO2)c1C (centres undefined) | 97.8% (active) |
| Oc1ccc(Br)cc1/C=N/Nc1ccccn1 | 14.9% |
| COc1ccc(NC(=O)C2C3C=CC(C3)C2C(=O)NCc2ccccn2)c(OC)c1 (centres undefined) | 10.4% |

| SMILES | inhibition |
| --- | --- |
| COCCNc1nnc(SCC(=O)NNC(=O)c2ccco2)s1 | 0.175% |
| S=c1[nH]c(-c2cccs2)cn1-c1ccccc1 | -4.29% |
| O=C(NCc1ccncc1)C1CCN(C(=O)c2cccc(Cl)c2)CC1 | -3.02% |
| O=C(CCNC(=O)c1ccccc1)Nc1nc2ccccc2s1 | -6.27% |
| Cc1csc(SCC(=O)Nc2sccc2C#N)n1 | 88.2% (active) |
| Fc1ccc2nc(Nc3nc4c(s3)CCCC4)sc2c1 | 34.4% |
| O=[N+]([O-])c1ccc2c(c1)Nc1nc3ccccc3nc1N2 | -19% |
| CCCCC(O)(CCCC)C(=O)NN(C(=O)CCl)c1ccccc1 | -17.7% |
| CC1(C)CC(=O)C2=C(C1)NCN(CCCN1CCOCC1)C2 | 1.73% |
| O=C(CC(c1ccccc1)c1ccccc1)NCC(O)c1ccc([N+](=O)[O-])cc1 (centres undefined) | -31.1% |
| COc1cccc(C(=O)Nc2nnc(S(=O)(=O)N3CCCCC3)s2)c1 | 0.355% |
| COc1ccccc1N1CC(O)=C(c2nc3ccccc3s2)C1=N | -18.4% |
| CC(NC(=O)Nc1cccc([N+](=O)[O-])c1)c1ccc2c(c1)OCO2 (centres undefined) | -3.48% |
| Cc1cc(=O)[nH]c(N/N=C/c2ccc3c(c2)OCCO3)n1 | -9.26% |
| CSc1ccccc1NC(=O)c1cc(Cl)sc1Cl | -4.94% |
| CNCC(O)c1ccc(O)c(O)c1 (centres undefined) | -10.1% |
| Nc1ccccc1/C=N\N=C/c1ccccc1N | 60.6% (active) |
| CN(C)c1ccc(NC(=O)CN2C3CCCC2CC(NC(=O)c2ccccc2)C3)cc1 (centres undefined) | -8.69% |
| CCOC(=O)c1ccc(Nc2cc3ccccc3c(=O)[nH]2)cc1 | 85.9% (active) |
| COc1ccc(N2CCN(CCCNC(=O)C3CCN(S(=O)(=O)N4CCOCC4)CC3)CC2)cc1 | 8.09% |
| CC1CN(C(=S)Nc2cccc(F)c2)CC(C)O1 (centres undefined) | 15.9% |
| Cc1ccc(N(C(=O)Cc2cccs2)C2C=CS(=O)(=O)C2)cc1Cl (centres undefined) | -12.7% |
| CSCCC(NC(=O)c1ccco1)C(=O)NCCc1ccc(F)cc1 (centres undefined) | 5.31% |
| COc1cccc(/C=C/c2ccc3ccccc3n2)c1OC(C)=O | 14.1% |
